# Bioassay records from PubChem.
# The list is not random: actives were taken first. Their share in the collection is about 7.3%.
# Luc counter = counter-screen: inhibitors of Kinase-Glo firefly luciferase; Q27757; Kinase-Glo luciferase, ATP luminescence, 8 min; Potency, µM (titrated, usually from 38.3 µM), for inactives: at the highest dose activity change, negative = inhibition, actives largely listed as inhibitors; 200,000 compounds, 0.28% hits; AID 1379; further: on the % scale 0 is the no-effect control and ±100 the full control effect; nearly all actives have a fitted effect of over 60% in size
#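 Kinase-Glo luciferase light output from ATP and luciferin was measured with 10 uM ATP, within the enzyme's linear range. Buffer: 50 mM imidazole pH 7.2, 50 mM KCl, 7 mM MgCl2, 0.01% Tween 20, 0.05% BSA; luminescence read after 8 min at ambient temperature.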
# NPC1 promoter act = NPC1 promoter activation | Huh7 NPC1 promoter luciferase reporter, 24 h | Potency, µM (highest dose often 9.22 µM), for inactives: at the top dose activation, most hits filed as activators | 320,000 compounds, 2.4% hits | AID 485313; further: % of control where 0% means no effect; nearly all actives have a fitted effect of over 60% in size
#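 Luminescence read-out of NPC1 promoter-driven luciferase in stably transfected Huh7 cells; compounds delivered in DMSO and left 24 h at 37C, 5% CO2, qHTS titration format.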
# SMN2 splice enh = SMN2 splice variant enhancement; HEK293 SMN2-luciferase splicing reporter, luminescence, 30-36 h; Potency, µM (top dose mostly 46.1 µM), for the others: at the highest dose activity change, positive = activation, hits mostly activators; 210,000 compounds, 2.8% hits; further: % of control where 0% means no effect; nearly all actives have a fitted effect of over 55% in size
#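 HEK293 cells carry an SMN2 minigene-luciferase reporter in which exon 7 inclusion puts luciferase in frame. Cells were seeded at 2000 cells/well, attached for 10-12 hours, then exposed to compounds for 30-36 hours at 37C before ONE-Glo luminescence.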
# Rab9 promoter act = Rab9 promoter activation. Huh7 Rab9 promoter-luciferase reporter, luminescence, 24 h. Potency, µM (top dose mostly 9.22 µM), inactives show at the top dose activation, negative = inhibition, usual class: activators. 320,000 compounds, 2.8% hits; further: % of control where 0% means no effect; nearly all actives have a fitted effect of over 60% in size
#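 Huh7 reporter line, Rab9 promoter upstream of luciferase. Compound exposure 24 h at 37 °C in reduced-serum medium with 10% FBS. Read-out: luminescence.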
# ELG1 genotoxic = induces genotoxicity in HEK293T cells with luciferase-tagged ELG1 | HEK293T ELG1-luciferase reporter, luminescence, 16 h | Potency, µM (titrated, usually from 46 µM), for inactives: top-dose activity change, positive = activation, most hits filed as activators | 330,000 compounds, 1.3% hits | AID 504466; further: % of control where 0% means no effect; nearly all actives have a fitted effect of over 60% in size
#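 Luminescence read-out: rising ELG1-luciferase signal, reflecting elevated ELG1 protein under genetic stress, flags genotoxic compounds. Cells were treated for 16 hr at 37 °C before ONE-Glo detection.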
# FLuc counter = firefly luciferase modulation, counter-screen for miR-21 project; purified FLuc, Km substrates, luminescence inhibition; 360,000 compounds, 6.9% hits; P08659; Potency, µM (series often up to 57.5 µM), inactives show at the highest dose activity change, negative = inhibition, usual class: inhibitors;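 further: plate controls were vehicle for no effect and reference inhibitor for full effect; nearly all actives have a fitted effect of over 55% in size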
# Target sequence (P08659 whole entry, looked up): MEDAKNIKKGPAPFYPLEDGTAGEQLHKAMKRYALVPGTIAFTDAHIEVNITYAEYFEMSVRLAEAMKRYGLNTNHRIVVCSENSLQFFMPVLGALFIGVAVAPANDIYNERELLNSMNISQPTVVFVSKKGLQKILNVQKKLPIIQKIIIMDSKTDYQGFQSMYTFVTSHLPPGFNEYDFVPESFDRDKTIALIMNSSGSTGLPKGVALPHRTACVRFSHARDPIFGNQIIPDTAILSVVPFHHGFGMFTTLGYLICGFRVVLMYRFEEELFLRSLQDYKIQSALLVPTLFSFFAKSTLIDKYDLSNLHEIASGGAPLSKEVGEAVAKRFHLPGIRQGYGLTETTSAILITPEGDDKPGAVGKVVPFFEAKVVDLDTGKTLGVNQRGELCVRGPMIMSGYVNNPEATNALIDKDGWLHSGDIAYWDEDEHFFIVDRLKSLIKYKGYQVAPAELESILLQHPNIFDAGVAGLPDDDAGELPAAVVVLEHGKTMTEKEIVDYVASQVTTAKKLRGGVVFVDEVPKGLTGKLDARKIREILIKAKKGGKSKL
#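 Purified P. pyralis luciferase (10nM final) with 10uM D-luciferin and 10uM ATP (Km levels) in 50mM Tris acetate pH 7.5, 10mM Mg acetate, 0.01% Tween-20, 0.05% BSA; qHTS 6-point titration, ~60 µM downward; luminescence read.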
# Starred values were filed as active, the others as inactive; u = inconclusive; x = no result shown; [ ] = another dose, or the depositor's remark. The call rests on the fitted dose curve; in most records, active means well fitted curve in the direction sought with a large enough effect; inconclusive means small, poorly fitted or top-dose-only effect, or another doubt; inactive means no such curve, though single readings can be large; an effect the other way counts as inactive or inconclusive. Potency means the concentration at half of the fitted maximal effect.
SMILES,Luc counter,NPC1 promoter act,SMN2 splice enh,Rab9 promoter act,ELG1 genotoxic,FLuc counter
O=C(/C=C/Nc1cccc(O)c1)c1ccccc1,u,u,u,23%,u,0.17µM*
O=C(NCc1ccccc1Cl)c1ccc(Cn2c(SCc3ccccc3)nc3cccnc32)cc1,x,x,x,x,x,5.4µM*
CCc1cc(C(=O)Cc2ccccn2)c(O)cc1O,x,2%,x,-3%,-4%,-4%
CC(=O)c1ccc(NC(=O)c2cn(-c3ccccc3)nc2-c2ccncc2)cc1,0%,-4%,14%,-5%,-1%,-1%
C[C@]12C=CC(=O)C=C1CCC1C2C(=O)C[C@]2(C)C1CC[C@]2(O)C(=O)CO (stereo not given in full),-6%,x,1%,x,x,x
CC(C)C1Oc2ccccc2C(=O)N(CC(=O)c2ccc3c(c2)OCCO3)C1=O (stereo not given),x,1.1µM*,x,1.4µM*,u,2.4µM*
COc1cc(Cl)c(NC(=O)c2cc(S(=O)(=O)N3CCCCC3)c[nH]2)c(OC)c1,x,x,x,x,x,-9%
CCn1c(-c2cc(-c3ccc(C)c(C)c3)nc3ccccc23)n[nH]c1=S,-3%,-2%,x,3%,9%,3µM*
COC(=O)c1cccc(NC(=O)Nc2ccc(Cl)c(Cl)c2)c1,-3%,u,-27%,3.5µM*,1%,15µM*
Cc1cc(N/N=C/c2ccc(O)cc2O)nc(-c2ccccc2O)n1,-2%,5%,-26%,0%,-5%,2.7µM*
COc1cc(C(=O)N/N=C(\C)c2ccccn2)cc(OC)c1OC,x,-3%,x,4%,6%,7%
O=C(N/N=C/c1cc(O)ccc1[N+](=O)[O-])c1ccc2c(c1)OCCO2,x,u,x,2µM*,u,0.6µM*
Cc1oc(=O)c(NC(=O)c2ccccc2)cc1C(C)O (stereo not given),-12%,9%,x,11%,8%,7%
CSc1ccccc1OCc1cc(C(=O)N(C)Cc2ccc3nsnc3c2)no1,x,0.63µM*,x,0.71µM*,3.3µM*,u
COc1ccc2sc(NC(=O)c3ccco3)nc2c1,-27%,0.5µM*,u,0.35µM*,u,0.76µM*
CCOC(=O)c1noc2ncnc(Nc3ccc(C)c(F)c3)c12,x,x,x,x,x,1%
COC(=O)COc1ccc2cc(-c3ccc(OC)cc3)c(=O)oc2c1,x,-3%,x,0%,4%,u
Cc1ccc(C(=O)O/N=C/c2c(N3CCOCC3)n(C)c3ccccc23)cc1,2%,-17%,-47%,-39%,-13%,6µM*
Brc1ccc(Sc2cnc3ccccc3n2)cc1,-1%,x,-11%,x,x,u
COc1ccc(NC(=O)Cn2c(SCc3ccc(C)cc3)nc3cccnc32)cc1OC,x,x,x,x,x,0.6µM*
CCOc1ccc(C2CC(=O)Nc3nc(SCc4ccccc4C)[nH]c(=O)c32)cc1OC (stereo not given),x,x,x,x,x,-10%
Nc1c(C(=O)N2CCCC2)sc2nc3c(cc12)CCCCCC3,0%,3.2µM*,14µM*,4µM*,14%,u
CCOC(=O)N1CCc2c(sc(NCc3sccc3C)c2C(=O)Nc2ccc(OC)cc2OC)C1,x,x,x,x,x,11µM*
O=C(OC1CCc2ccccc2C1=O)c1ccccc1O (stereo not given),-12%,-4%,5%,-5%,-32%,12µM*
Cc1ccc(-n2ncc3c(N4CCN(Cc5ccccc5)CC4)ncnc32)cc1C,x,x,x,x,x,-13%
SMILES,Luc counter,NPC1 promoter act,SMN2 splice enh,Rab9 promoter act,ELG1 genotoxic,FLuc counter
Cc1ccc(-n2ncc3c(N4CCCC(C)C4)ncnc32)c(C)c1 (stereo not given),x,3.2µM*,x,2µM*,u,7.6µM*
Cc1[nH]c2ccc(Br)cc2c1CCNC(=O)c1cc2ccccc2oc1=O,x,x,u,x,x,-11%
CC1CCN(C(=O)Cn2cc(SCc3cccc(F)c3)c3ccccc32)CC1,x,x,x,x,x,-3%
CCOc1cc(/C=N/NC(=O)c2ccc3c(c2)OCCO3)cc(Br)c1O,x,9%,x,13%,10%,21µM*
Nc1ccc(-c2ccc3ccccc3n2)cc1,-13%,1.5µM*,3.2µM*,1.3µM*,x,x
O=C(O/N=C1/CCSc2ccccc21)c1ccc(F)cc1,u,7%,-21%,-1%,0%,0.34µM*
COc1cc(C2CC(=O)Oc3ccc(O)cc32)cc(OC)c1OC (stereo not given),1%[39.9 µM],x,x,x,x,x
Oc1ccc(C=Nc2ccccc2-c2nc3ccccc3[nH]2)c(O)c1,-1%,u,14µM*,u,u,4.8µM*
Cc1cc(C)c(NC(=O)Cn2nc3c(cc2=O)CCCC3)c(C)c1,x,x,x,x,x,-1%
O=C(Nc1ccc2[nH]c(=O)[nH]c2c1)Nc1ccc(F)cc1F,x,-1%,x,1%,1%,-4%
COc1ccc2c(c1)CCc1c(C(=O)NCC(C)C)noc1-2,-2%,1.1µM*,4.5µM*,1.4µM*,13µM*,3.4µM*
Cc1c(C(=O)Nc2ccc(Nc3ccccc3)cc2)cccc1[N+](=O)[O-],x,-10%,x,-3%,-9%,-3%
CCCCOc1ccc(C(C)NC(=O)c2cccc(Nc3nc4ccccc4n4nnnc34)c2)cc1 (stereo not given),x,x,x,x,x,4%
CCOC(=O)C1CCN(C(=O)Cn2c(=O)oc3cc(S(=O)(=O)N4CCC(C)CC4)ccc32)CC1,x,x,-6%,x,x,-4%
CCOC(=O)c1c(S(=O)(=O)N2CCCC(C(=O)N3CCN(c4cccc(C)c4C)CC3)C2)c(C)n(C)c1C (stereo not given),x,x,x,x,x,-3%
